The target in test [1] is Rap guanine nucleotide exchange factor 3 (Homo sapiens) (UniProt O95398). Description: Confirmatory qHTS for antagonist of cAMP-regulated guanine nucleotide exchange factor 3 (EPAC1) (AID 1645880). Further: nearly all actives have a fitted effect of over 55% in size. Further: potency means the concentration at half of the fitted maximal effect. In short, it runs like this:
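Nucleotide exchange uses 100 nM EPAC1, 250 nM RAP1B-BODIPY-GDP and 50 uM GDP, with compounds in a concentration-titration series. After 5 min at room temperature, fluorescence (480 nm ex/540 nm em) is read every 5 min for 30 min. Data are normalized to control ATA and DMSO.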
A general note: qHTS replaces the single test concentration by a dilution series.

Test [2] shares this target. Put plainly: Confirmatory qHTS for agonist of cAMP-regulated guanine nucleotide exchange factor 3 (EPAC1) (AID 1645881).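 Further: EPAC1 catalysed release of BODIPY-GDP from Rap1B seen as fluorescence loss; 100% = effect of cAMP agonist control; nearly all actives have a fitted effect of over 75% in size.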
For test [3], the target named is Rap guanine nucleotide exchange factor 4 (Homo sapiens) (UniProt Q8WZA2). Put plainly: Confirmatory qHTS for agonist of cAMP-regulated guanine nucleotide exchange factor 4 (EPAC2) (AID 1645884).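 Further: nucleotide exchange releases bodipy-GDP from Rap1 and this lowers its fluorescence; on the % scale 0 is the no-effect control and ±100 the full control effect; nearly all actives have a fitted effect of over 65% in size.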
Test [4] has the same target. Put plainly: Confirmatory qHTS for antagonist of cAMP-regulated guanine nucleotide exchange factor 4 (EPAC2) (AID 1645885). Further: nearly all actives have a fitted effect of over 25% in size. Further: potency means the concentration at half of the fitted maximal effect. On activity change, negative = inhibition: on the % scale 0 is the no-effect control and ±100 the full control effect.
Test [5] has as its target Rap guanine nucleotide exchange factor 3 (Homo sapiens) (UniProt O95398). Put plainly: Counterscreen qHTS for antagonist of cAMP-regulated guanine nucleotide exchange factor 3 (EPAC1) (AID 1645888).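 Further: fluorescence loss as bound BODIPY-GDP is released from Rap1B; % of control where 0% means no effect.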 Put shortly:
(§1)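 Measured: fluorescence of BODIPY-GDP bound to Rap1B, which falls as exchange proceeds. Conditions include 50 uM competing GDP, 5 and 30 min reads, and a later cAMP challenge for antagonist detection.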

Test [6] has the same target. Put plainly: Counterscreen qHTS for agonist of cAMP-regulated guanine nucleotide exchange factor 3 (EPAC1) (AID 1645889). Further: % of control where 0% means no effect; nearly all actives have a fitted effect of over 40% in size. In short, it runs like this: as §1

Records with an inconclusive call do not appear. Values without a mark were called inactive. Active and inactive are the calls of the source. The call rests on the fitted dose curve; in most records, active means well fitted curve in the direction sought with a large enough effect; inconclusive means small, poorly fitted or top-dose-only effect, or another doubt; inactive means no such curve, though single readings can be large; an effect the other way counts as inactive or inconclusive.

Chain of Rap guanine nucleotide exchange factor 3 (Homo sapiens) (O95398 whole entry, looked up): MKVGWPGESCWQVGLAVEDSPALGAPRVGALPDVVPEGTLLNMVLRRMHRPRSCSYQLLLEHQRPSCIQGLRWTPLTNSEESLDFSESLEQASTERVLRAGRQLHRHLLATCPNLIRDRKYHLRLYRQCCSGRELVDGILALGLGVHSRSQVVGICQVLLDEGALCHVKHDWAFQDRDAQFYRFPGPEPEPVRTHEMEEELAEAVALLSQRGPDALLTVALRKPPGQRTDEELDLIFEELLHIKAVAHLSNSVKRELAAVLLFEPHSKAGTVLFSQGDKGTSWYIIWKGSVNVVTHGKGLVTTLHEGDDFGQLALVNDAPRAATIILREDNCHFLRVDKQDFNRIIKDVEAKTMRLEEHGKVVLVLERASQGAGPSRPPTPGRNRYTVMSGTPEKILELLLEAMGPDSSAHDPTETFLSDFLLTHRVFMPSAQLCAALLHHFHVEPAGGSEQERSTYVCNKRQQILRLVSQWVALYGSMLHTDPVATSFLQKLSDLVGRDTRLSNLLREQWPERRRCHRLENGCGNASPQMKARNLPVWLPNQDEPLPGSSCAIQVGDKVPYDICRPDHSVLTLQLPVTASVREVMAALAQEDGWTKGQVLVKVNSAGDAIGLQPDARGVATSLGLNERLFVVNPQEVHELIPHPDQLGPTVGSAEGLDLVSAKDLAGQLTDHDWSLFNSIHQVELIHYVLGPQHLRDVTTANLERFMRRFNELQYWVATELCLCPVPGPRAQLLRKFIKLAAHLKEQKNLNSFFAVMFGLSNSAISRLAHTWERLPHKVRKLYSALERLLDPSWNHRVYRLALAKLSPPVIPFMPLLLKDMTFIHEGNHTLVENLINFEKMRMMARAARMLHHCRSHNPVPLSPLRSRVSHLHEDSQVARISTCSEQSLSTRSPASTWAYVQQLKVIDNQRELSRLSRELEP
Chain of Rap guanine nucleotide exchange factor 4 (Homo sapiens) (Q8WZA2 whole entry, looked up): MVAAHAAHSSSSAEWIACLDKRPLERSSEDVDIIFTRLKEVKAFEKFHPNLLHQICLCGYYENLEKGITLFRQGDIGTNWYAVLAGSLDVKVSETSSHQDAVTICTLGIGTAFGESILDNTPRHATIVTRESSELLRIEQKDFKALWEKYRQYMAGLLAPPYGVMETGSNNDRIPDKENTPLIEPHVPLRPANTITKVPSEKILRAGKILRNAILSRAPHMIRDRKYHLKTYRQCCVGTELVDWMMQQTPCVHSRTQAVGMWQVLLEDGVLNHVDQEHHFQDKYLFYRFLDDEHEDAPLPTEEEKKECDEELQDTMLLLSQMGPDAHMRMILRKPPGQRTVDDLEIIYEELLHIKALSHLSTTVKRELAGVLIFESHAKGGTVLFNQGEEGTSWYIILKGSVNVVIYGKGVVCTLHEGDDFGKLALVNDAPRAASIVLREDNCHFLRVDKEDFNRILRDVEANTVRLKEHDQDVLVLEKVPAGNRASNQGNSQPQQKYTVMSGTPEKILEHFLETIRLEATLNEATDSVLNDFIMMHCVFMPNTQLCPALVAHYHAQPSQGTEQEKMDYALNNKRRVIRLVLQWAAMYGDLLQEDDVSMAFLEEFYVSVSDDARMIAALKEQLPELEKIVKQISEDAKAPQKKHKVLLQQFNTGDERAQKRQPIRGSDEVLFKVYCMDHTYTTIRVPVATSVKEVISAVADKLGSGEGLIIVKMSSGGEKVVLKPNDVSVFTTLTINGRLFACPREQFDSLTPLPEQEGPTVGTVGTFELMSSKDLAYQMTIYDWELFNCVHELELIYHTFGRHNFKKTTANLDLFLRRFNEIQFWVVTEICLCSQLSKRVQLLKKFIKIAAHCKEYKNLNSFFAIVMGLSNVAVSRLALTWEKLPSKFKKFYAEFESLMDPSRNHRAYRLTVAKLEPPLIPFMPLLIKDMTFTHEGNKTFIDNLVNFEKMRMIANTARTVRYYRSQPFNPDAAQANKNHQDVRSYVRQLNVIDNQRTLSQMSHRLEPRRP

On to `CCOC(=O)N(C)c1c(CC)nc2c(OCc3ccc(OC(F)F)cc3)cccn12`, for which the Potency entry in test [1], in test [2], in test [3], in test [4], in test [5] and in test [6] was “inactive” throughout.
In the case of `CCOC(=O)C1CCN(C(=O)c2cccc(S(=O)(=O)N(CC)c3ccccc3)c2)CC1`, the Potency result in test [1], in test [2], in test [3], in test [4], in test [5] and in test [6] was “inactive” each time.
Regarding `O=C(NCCOc1ccccc1-c1ccccc1)c1ccco1`, the Potency entry in test [1], in test [2] and in test [4] was “inactive” each time. Further, the activation in test [3] was 6.96% [at 17.1 µM, percent relative to cAMP agonist control]; in test [6], 12.2% [at 30.8 µM]. The activity change, negative = inhibition in test [5] is -5.39% [at 30.8 µM].
On to `COCCCn1c(=O)/c(=C\c2ccc(OC(F)F)c(OC)c2)s/c1=C(/C#N)C(N)=O`, for which the Potency result in test [1], in test [2], in test [3], in test [4], in test [5] and in test [6] was “inactive” throughout.
`Cc1nnc(N/N=C\c2ccc(-c3ccccc3[N+](=O)[O-])o2)n1N`: the Potency result in test [1], in test [2] and in test [4] was “inactive” in each case. Also, the activation in test [3] is 4.31% [at 17.1 µM, percent relative to cAMP agonist control]; in test [6], 36.2% [at 30.8 µM]. Besides, in test [5], the activity change, negative = inhibition is 7.63% [at 30.8 µM].
With `Cc1cccc(/C(N)=N/OC(=O)Cc2cccc3ccccc23)c1`, the Potency result in test [1], in test [2] and in test [4] was “inactive” each time. The activation was 2.49% [at 17.1 µM, percent relative to cAMP agonist control] in test [3] and -1.93% [at 30.8 µM] in test [6]. In addition, the activity change, negative = inhibition in test [5] was -15.4% [at 30.8 µM].
`Cn1cc([C@]2(O)C(=O)Nc3ccccc32)c2ccccc21`: the Potency entry in test [1], in test [2] and in test [4] was “inactive” throughout. In addition, the activation was 0.506% [at 17.1 µM, percent relative to cAMP agonist control] in test [3] and 2.4% [at 30.8 µM] in test [6]. Also, the activity change, negative = inhibition in test [5] was -2.77% [at 30.8 µM].
For the compound `Cc1sc2ncnc(N3CCCC(C)C3)c2c1C` (stereo not given), the Potency result in test [1], in test [2], in test [3], in test [4], in test [5] and in test [6] was “inactive” throughout.
Regarding `CC(C)(C(=O)N1CCC1(C)C(=O)NS(=O)(=O)c1ccccc1Cl)c1ccccc1` (stereo not given), the Potency entry in test [1], in test [2] and in test [4] was “inactive” each time. Moreover, the activation in test [3] was 3.96% [at 17.1 µM, percent relative to cAMP agonist control]; in test [6], 1.99% [at 30.8 µM]. Moreover, the activity change, negative = inhibition in test [5] is 0.723% [at 30.8 µM].
With `COc1cc(/C=N/NC(=O)c2ccc3c(c2)OCCO3)cc(Br)c1O`, in test [1], the Potency was 42.6 µM (active). Besides, the Potency result in test [2], in test [3], in test [4], in test [5] and in test [6] was “inactive” each time.
`C=CCn1c(C)cc(C(=O)Cn2ncc(Cl)c(Cl)c2=O)c1C`: the Potency in test [1] was 37.9 µM (active). Besides, the Potency entry in test [2], in test [3], in test [4], in test [5] and in test [6] was “inactive” in each case.
For the compound `CCc1cccc2sc(NC(=O)c3ccc(N4C(=O)CCC4=O)cc3)nc12`, the Potency entry in test [1], in test [2], in test [3], in test [4], in test [5] and in test [6] was “inactive” throughout.
Take `CCOC(=O)c1ccc(N2C(=O)c3[nH]nc(-c4ccc(OCC)cc4)c3C2c2cccs2)cc1` (stereo not given): the Potency result in test [1], in test [2], in test [3], in test [4], in test [5] and in test [6] was “inactive” throughout.
For `O=C(OC1CCOC1=O)c1ccc(-c2nc3ccccc3s2)s1` (stereo not given), the Potency entry in test [1], in test [2], in test [3], in test [5] and in test [6] was “inactive” each time. For the same compound, the outcome in test [4] is “inactive [at 12.7 µM]”.
For `Cn1c(N)c(C(=O)COC(=O)COc2ccccc2C#N)c(=O)n(C)c1=O`, the Potency entry in test [1], in test [2] and in test [4] was “inactive” each time. Besides, the activation was 1.14% [at 17.1 µM, percent relative to cAMP agonist control] in test [3] and 3.75% [at 30.8 µM] in test [6]. In test [5], the activity change, negative = inhibition is 3.67% [at 30.8 µM].
On to `CCCCCC1CCC(c2ccc(C(N)=O)cc2)CC1` (stereo not given), for which the Potency result in test [1], in test [2], in test [3], in test [4], in test [5] and in test [6] was “inactive” throughout.
As to `Cc1ccccc1CN1C(=O)c2ccccc2Sc2ccc(C(=O)O)cc21`, the Potency result in test [1], in test [2], in test [3], in test [4], in test [5] and in test [6] was “inactive” in each case.
On to `O=C(Nc1cccc(C(F)(F)F)c1)c1cccc(NS(=O)(=O)c2ccc(O)c(C(=O)O)c2)c1`, for which the Potency in test [1] was 60.1 µM (active). For the same compound, the Potency result in test [2], in test [3], in test [4], in test [5] and in test [6] was “inactive” each time.
As for `O=C(COC(=O)c1ccc2c(c1)OCO2)NC1CCS(=O)(=O)C1` (stereo not given), the Potency result in test [1], in test [2], in test [3], in test [4], in test [5] and in test [6] was “inactive” throughout.
`CN(CCc1ccccn1)C(=O)Nc1ccc(F)cc1`: the Potency result in test [1], in test [2], in test [3], in test [4], in test [5] and in test [6] was “inactive” throughout.
Regarding `C=CCOc1ccc(/C=C2\SC(=S)N(NS(=O)(=O)c3ccc(C)cc3)C2=O)cc1`, the Potency in test [1] is 21.3 µM (active). The Potency entry in test [2], in test [3], in test [4], in test [5] and in test [6] was “inactive” in each case.
Consider `CCOc1c(OC)cccc1C1CC(=O)Nc2cc3c(cc21)OCCO3` (stereo not given), for which the Potency result in test [1], in test [2], in test [3], in test [4], in test [5] and in test [6] was “inactive” throughout.
With `CCCCOc1ccccc1Cn1c(=O)sc2ccccc21`, the Potency result in test [1], in test [2], in test [3], in test [5] and in test [6] was “inactive” in each case. In test [4], the outcome is “inactive [at 12.7 µM]”.
In the case of `CCOc1cc(/C=N/Nc2nc(-c3cccs3)c(NC(C)=O)s2)ccc1O`, the Potency result in test [1], in test [2], in test [3], in test [4], in test [5] and in test [6] was “inactive” throughout.
Turning to `COC(=O)c1cc2sc(C)cc2n1Cc1cccc(OC)c1`, the Potency result in test [1], in test [2], in test [3], in test [4], in test [5] and in test [6] was “inactive” in each case.
On to `CCCC(=O)N1c2nc(C(C)C)nn2C2(CCCCC2)[C@@H]2CCCC[C@@H]21`, for which the Potency result in test [1], in test [2], in test [3], in test [4], in test [5] and in test [6] was “inactive” in each case.
Regarding `COc1cc(OC)nc(Oc2cc(/C=N/O)ccc2OC)n1`, the Potency entry in test [1], in test [2] and in test [4] was “inactive” throughout. The activation in test [3] is -0.415% [at 17.1 µM, percent relative to cAMP agonist control]; in test [6], 1.61% [at 30.8 µM]. Moreover, the activity change, negative = inhibition in test [5] was -10.5% [at 30.8 µM].
Take `COCCNC(=O)c1ccc2c(c1)N(Cc1ccc(C(F)(F)F)cc1)C(=O)c1ccccc1S2`: the Potency entry in test [1], in test [2], in test [3], in test [4], in test [5] and in test [6] was “inactive” each time.
Consider `Cn1cc(C(=O)N/N=C/C2=C(N3CCOCC3)C(=C\c3ccccc3)/CC2)ccc1=O`, for which the Potency entry in test [1], in test [2] and in test [4] was “inactive” each time. In addition, the activation is -0.586% [at 17.1 µM, percent relative to cAMP agonist control] in test [3] and 5.8% [at 30.8 µM] in test [6]. Besides, in test [5], the activity change, negative = inhibition is -15% [at 30.8 µM].
For `CCC(Oc1ccccc1)C(=O)Nc1cc(Cl)ccc1-n1cncn1` (stereo not given), the Potency result in test [1], in test [2], in test [3], in test [5] and in test [6] was “inactive” throughout. The Potency in test [4] was 47.8 µM (active).
